The source of these data is PubChem BioAssay (EPA / NIEHS).

Some compounds were tested as several samples or in several runs, with calls that do not always agree. Activity calls are given as the source filed them. The calls were made as follows: active = hit-call score of the fitted dose curve at least 0.9, where 1 is the maximum; inactive = score below 0.9.

Read-out in experiment [1]: Tissue plasminogen activator (tPA), PLAT (gene 5327)
The experiment can be described thus: BSK_BE3C_tPA: BioMAP Diversity Plus: BE3C Assay for Tissue plasminogen activator (tPA) Biomarker Activity (AID 2283041).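 As to outcome: tPA level quantified by ELISA one day after compound addition.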 As to conditions: primary human bronchial epithelial cells; actives raise or lower the signal. Put shortly: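 Using human lung primary bronchial epithelial cells, tPA was measured by ELISA 24 h after dosing; data fitted relative to DMSO.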

Read-out in experiment [2]: Interleukin-8 (IL8), CXCL8 (gene 3576)
As to the kind of experiment: BSK_CASM3C_IL8: BioMAP Diversity Plus: CASM3C Assay for Interleukin-8 (IL8) Biomarker Activity (AID 2283042).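 Also: IL-8 protein level quantified by ELISA.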 As to conditions: primary human coronary artery smooth muscle cells; actives raise or lower the signal.

Read-out in experiment [3]: Human Leukocyte Antigen - DR isotype (HLADR), HLA-DRA (gene 3122)
The experiment can be described thus: BSK_CASM3C_HLADR: BioMAP Diversity Plus: CASM3C Assay for Human Leukocyte Antigen - DR isotype (HLADR) Biomarker Activity (AID 2283043).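 Also: cell-surface HLA-DR protein level quantified by ELISA.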 As to conditions: primary human coronary artery smooth muscle cells; actives raise or lower the signal.

Read-out in experiment [4]: Macrophage colony-stimulating factor (MCSF), CSF1 (gene 1435)
As to the kind of experiment: BSK_CASM3C_MCSF: BioMAP Diversity Plus: CASM3C Assay for Macrophage colony-stimulating factor (MCSF) Biomarker Activity (AID 2283044).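 Also: M-CSF protein amount quantified by ELISA after 24 h exposure.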 As to conditions: primary human coronary artery smooth muscle cells; actives raise or lower the signal.

Read-out in experiment [5]: Low-density lipoprotein receptor (LDLR), LDLR (gene 3949)
The experiment can be described thus: BSK_CASM3C_LDLR: BioMAP Diversity Plus: CASM3C Assay for Low-density lipoprotein receptor (LDLR) Biomarker Activity (AID 2283045).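 Also: LDLR protein level on the cell surface quantified by ELISA.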 As to conditions: primary human coronary artery smooth muscle cells; actives raise or lower the signal.

Read-out in experiment [6]: Monocyte Chemoattractant Protein-1 (MCP1), CCL2 (gene 6347)
As to the kind of experiment: BSK_CASM3C_MCP1: BioMAP Diversity Plus: CASM3C Assay for Monocyte Chemoattractant Protein-1 (MCP1) Biomarker Activity (AID 2283046).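 Also: MCP-1 level quantified by ELISA 24 h after dosing.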 As to conditions: primary human coronary artery smooth muscle cells; actives raise or lower the signal.

The nature of experiment [7]: BSK_CASM3C_Proliferation: Cell Proliferation Assessment in the BioMAP Diversity Plus: CASM3C Assay (AID 2283047).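 Also: sulforhodamine B total protein stain as relative cell number at 560 nm; sub-confluent cells exposed 48 h before staining; fitted both ways against DMSO so gain or loss of cell number.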 As to conditions: primary human coronary artery smooth muscle cells.
Read-out in experiment [8]: Monokine induced gamma interferon (MIG), CXCL9 (gene 4283)
The experiment can be described thus: BSK_CASM3C_MIG: BioMAP Diversity Plus: CASM3C Assay for Monokine induced gamma interferon (MIG) Biomarker Activity (AID 2283048).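 Also: MIG protein level measured by ELISA.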 As to conditions: primary human coronary artery smooth muscle cells; actives raise or lower the signal.

Read-out in experiment [9]: serum amyloid A (SAA), SAA1 (gene 6288)
The experiment can be described thus: BSK_CASM3C_SAA: BioMAP Diversity Plus: CASM3C Assay for serum amyloid A (SAA) Biomarker Activity (AID 2283049).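 Also: SAA protein level quantified by ELISA.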 As to conditions: primary human coronary artery smooth muscle cells; actives raise or lower the signal.

Experiment [10] can be described thus: BSK_CASM3C_SRB: Viability Assessment in the BioMAP Diversity Plus: CASM3C Assay (AID 2283050).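 Also: cells exposed to compound for 24 h.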 As to conditions: primary human coronary artery smooth muscle cells.
Read-out in experiment [11]: Thrombomodulin, THBD (gene 7056)
The experiment can be described thus: BSK_CASM3C_Thrombomodulin: BioMAP Diversity Plus: CASM3C Assay for Thrombomodulin Biomarker Activity (AID 2283051).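 Also: thrombomodulin protein level measured by ELISA 24 h after dosing.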 As to conditions: primary human coronary artery smooth muscle cells; actives raise or lower the signal.

Read-out in experiment [12]: Tissue Factor, F3 (gene 2152)
As to the kind of experiment: BSK_CASM3C_TissueFactor: BioMAP Diversity Plus: CASM3C Assay for Tissue Factor Biomarker Activity (AID 2283052).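 Also: cell surface tissue factor protein level read by ELISA.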 As to conditions: primary human coronary artery smooth muscle cells; actives raise or lower the signal.

Read-out in experiment [13]: Interferon-gamma inducible Protein 10 (IP10), CXCL10 (gene 3627)
As to the kind of experiment: BSK_hDFCGF_IP10: BioMAP Diversity Plus: hDFCGF Assay for Interferon-gamma inducible Protein 10 (IP10) Biomarker Activity (AID 2283053). As to conditions: primary human foreskin fibroblasts; actives raise or lower the signal. Put shortly: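 Chemical-treated human skin fibroblasts (primary) were sampled at 24 h for IP-10 by ELISA. Both increases and decreases relative to DMSO were scored.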

Read-out in experiment [14]: Urokinase-type plasminogen activator receptor (uPAR), PLAUR (gene 5329)
The experiment can be described thus: BSK_CASM3C_uPAR: BioMAP Diversity Plus: CASM3C Assay for Urokinase-type plasminogen activator receptor (uPAR) Biomarker Activity (AID 2283054).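 Also: cell-surface uPAR protein level quantified by ELISA.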 As to conditions: primary human coronary artery smooth muscle cells; actives raise or lower the signal.

Read-out in experiment [15]: Vascular cell adhesion molecule 1 (VCAM1), VCAM1 (gene 7412)
The experiment can be described thus: BSK_CASM3C_VCAM1: BioMAP Diversity Plus: CASM3C Assay for Vascular cell adhesion molecule 1 (VCAM1) Biomarker Activity (AID 2283055).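 Also: VCAM-1 protein level quantified by ELISA on the cells.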 As to conditions: primary human coronary artery smooth muscle cells; actives raise or lower the signal.

Read-out in experiment [16]: Collagen III, COL3A1 (gene 1281)
The experiment can be described thus: BSK_hDFCGF_CollagenIII: BioMAP Diversity Plus: hDFCGF Assay for Collagen III Biomarker Activity (AID 2283056). As to conditions: primary human foreskin fibroblasts; actives raise or lower the signal. The method, boiled down: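 Human foreskin fibroblast primary cultures sampled 24 h after dosing; Collagen III quantified by ELISA. Signal fitted bidirectionally against DMSO baseline.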

Read-out in experiment [17]: Epidermal growth factor receptor (EGFR), EGFR (gene 1956)
The experiment can be described thus: BSK_hDFCGF_EGFR: BioMAP Diversity Plus: hDFCGF Assay for Epidermal growth factor receptor (EGFR) Biomarker Activity (AID 2283057). As to conditions: primary human foreskin fibroblasts; actives raise or lower the signal. The method, boiled down: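 Cell-based multiplexed assay in primary human foreskin fibroblasts. EGFR is read by ELISA 24 h after treatment and compared with DMSO controls.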

Read-out in experiment [18]: Interleukin-8 (IL8), CXCL8 (gene 3576)
As to the kind of experiment: BSK_hDFCGF_IL8: BioMAP Diversity Plus: hDFCGF Assay for Interleukin-8 (IL8) Biomarker Activity (AID 2283058). As to conditions: primary human foreskin fibroblasts; actives raise or lower the signal. The method, boiled down: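 Primary human foreskin fibroblasts (hDFCGF system) dosed with chemical; IL-8 measured by ELISA 24 hours later. Bidirectional curve fitting relative to DMSO baseline; cytotoxicity tracked in parallel cultures by SRB total protein staining.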

Experiment [19] can be described thus: BSK_hDFCGF_Proliferation: Cell Proliferation Assessment in the BioMAP Diversity Plus: hDFCGF Assay (AID 2283059).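 Also: curves fitted for both rise and fall of signal versus DMSO baseline.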 As to conditions: primary human foreskin fibroblasts. The method, boiled down:
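This proliferation readout used SRB total-protein staining of human foreskin fibroblasts […], normalized to DMSO with bidirectional curve fitting.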

Read-out in experiment [20]: Macrophage colony-stimulating factor (MCSF), CSF1 (gene 1435)
The experiment can be described thus: BSK_hDFCGF_MCSF: BioMAP Diversity Plus: hDFCGF Assay for Macrophage colony-stimulating factor (MCSF) Biomarker Activity (AID 2283060). As to conditions: primary human foreskin fibroblasts; actives raise or lower the signal. Put shortly:
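Human foreskin fibroblast primary cultures; M-CSF measured by ELISA 24 hours after chemical dosing. Bidirectional fitting relative to DMSO, with overt cytotoxicity tracked by parallel SRB total-protein staining (0.1% SRB, 10% TCA fixation, 560 nm).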

As for `O=S(=O)(O)CCC(F)(F)C(F)(F)C(F)(F)C(F)(F)C(F)(F)C(F)(F)F`, the result in [1], in [2], in experiment [3], in experiment [4], in [5] and in experiment [6] was inactive. For the same molecule, the result in [7], in experiment [8], in experiment [9], in [10], in experiment [11] and in [12] was inactive. In addition, the outcome in experiment [13], in experiment [14], in [15], in experiment [16], in [17] and in experiment [18] was inactive. The outcome in experiment [19] and in [20] was inactive. Besides, in experiment [20], the AC50 (commonly the concentration giving half of the maximal activity seen) is 6.02 µM (active).
`COCc1nnc(-c2ccc[n+]([O-])c2)n1-c1c(Cl)c(Cl)cc2[nH]c(=O)c(=O)[nH]c12`: the outcome in experiment [1], in [2], in [3], in [4], in [5] and in experiment [6] was inactive. Further, the outcome in experiment [7], in experiment [8], in experiment [9], in experiment [10], in experiment [11] and in [12] was inactive. The result in experiment [13], in [14], in experiment [15], in experiment [16], in [17] and in experiment [18] was inactive. In [20], the outcome was inactive.
Turning to `OCCOCCOCCO`, the result in [1], in experiment [2], in experiment [3], in experiment [4], in experiment [5] and in experiment [6] was inactive. In addition, the result in experiment [7], in experiment [8], in [9], in experiment [10], in experiment [11] and in [12] was inactive. Moreover, the outcome in experiment [13], in experiment [14], in experiment [15], in experiment [16], in [17] and in experiment [18] was inactive. Further, the result in experiment [19] and in experiment [20] was inactive.
For the molecule `CCN(CC)C(=S)SSC(=S)N(CC)CC`, the AC50 in [1] was 7.46 µM (active); in experiment [2], 20 µM (active); in [3], 31.2 µM (active); in experiment [4], 24.4 µM (active); in [5], 35.4 µM (active); in experiment [6] it was 31.6 µM (active). The AC50 in experiment [7] was 12.8 µM (active); in [8], 33.3 µM (active); in [9], 28.8 µM (active); in experiment [10], 31.4 µM (active); in experiment [11] it was 5.26 µM (active); in experiment [12], 20 µM (active). Also, the concentration at half-maximal activity (AC50) was 1.67 µM (active) in experiment [13]; 31.1 µM (active) in experiment [14]; 30.6 µM (active) in [15]; 4.78 µM (active) in experiment [16]; 2.81 µM (active) in [18]; 1.76 µM (active) in experiment [20]. In [17], the outcome was inactive.
With `Cc1ccc(S(=O)(=O)NC(=O)NN2CCCCCC2)cc1`, the outcome in experiment [1], in experiment [2], in [3], in experiment [4], in [5] and in experiment [6] was inactive. In addition, the result in experiment [7], in experiment [8], in experiment [9], in experiment [10], in experiment [11] and in experiment [12] was inactive. In addition, the outcome in [13], in experiment [14], in [15], in experiment [16], in experiment [17] and in experiment [18] was inactive. For the same molecule, the result in [20] was inactive.
Take `CCCOc1ccc(S(=O)(=O)N2CCN(CC)CC2)cc1-c1nc2c(CC)n(Cc3ccccn3)nc2c(=O)[nH]1`: the result in experiment [1], in [2], in experiment [4], in [5], in experiment [6] and in [7] was inactive. In addition, the result in [8], in experiment [9], in experiment [10], in experiment [11], in experiment [12] and in [13] was inactive. Also, the result in [14], in [15], in experiment [16], in [17], in experiment [18] and in experiment [20] was inactive. For the same molecule, in [3], the half-maximal activity concentration (AC50) was 3.97 µM (active).
Turning to `CC(=O)c1ccccc1`, the result in experiment [1], in experiment [2], in [3], in [4], in [5] and in experiment [6] was inactive. Moreover, the result in experiment [7], in experiment [8], in [9], in experiment [10], in experiment [11] and in [12] was inactive. Besides, the result in [13], in experiment [14], in [15], in experiment [16], in experiment [17] and in [18] was inactive. The result in experiment [20] was inactive.
